Reference: PubChem BioAssay (NCATS)
Results filed as inconclusive are left out. Where a call stands in place of a potency, no number is given. Unmarked numbers belong to inactive results. Calls of active or inactive are those of the source. Unless noted, calls follow the shape of the dose curve; as a rule, active = well fitted curve in the direction sought with a large enough effect; inconclusive = small, poorly fitted or top-dose-only effect, or another doubt; inactive = no such curve, though single readings can be large; an effect the other way counts as inactive or inconclusive.

Assays:
[1] = biological target: Protein phosphatase 1D (Homo sapiens) (UniProt O15297); assay: RapidFire Mass Spectrometry qHTS Assay for Modulators of WT P53-Induced Phosphatase 1 (WIP1) (AID 1347424);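 also: amount of dephosphorylated VEPPL-S-QETFS peptide product formed by WIP1; series mostly up to about 63 µM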
Chain of Protein phosphatase 1D (Homo sapiens) (O15297 whole entry, looked up): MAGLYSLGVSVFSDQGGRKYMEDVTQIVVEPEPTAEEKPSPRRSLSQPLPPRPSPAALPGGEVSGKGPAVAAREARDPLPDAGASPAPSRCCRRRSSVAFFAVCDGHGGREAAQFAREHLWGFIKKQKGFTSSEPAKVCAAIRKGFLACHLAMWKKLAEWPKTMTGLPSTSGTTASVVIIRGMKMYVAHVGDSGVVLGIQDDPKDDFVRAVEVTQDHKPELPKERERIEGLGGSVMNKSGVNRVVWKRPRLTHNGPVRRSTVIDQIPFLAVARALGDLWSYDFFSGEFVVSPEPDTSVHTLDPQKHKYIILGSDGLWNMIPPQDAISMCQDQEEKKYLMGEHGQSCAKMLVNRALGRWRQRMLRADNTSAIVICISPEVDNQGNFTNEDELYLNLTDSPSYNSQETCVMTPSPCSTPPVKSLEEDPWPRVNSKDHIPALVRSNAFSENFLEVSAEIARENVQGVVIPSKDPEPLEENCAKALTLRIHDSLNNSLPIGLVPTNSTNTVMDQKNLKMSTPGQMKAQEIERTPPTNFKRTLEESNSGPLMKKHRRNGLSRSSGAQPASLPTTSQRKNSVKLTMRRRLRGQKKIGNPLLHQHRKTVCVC
Procedure, shortened: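 RapidFire mass spectrometry measured dephosphorylated peptide after 5 min room-temperature reaction of 2 uM VEPPL-pS-QETFS with 10 nM WIP1 (50 mM Tris-HCl pH 7.5, 30 mM MgCl2, 0.1 mM EGTA, BSA), following 1 hr compound preincubation; 1 uM isotope-labelled product standard.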

[2] = biological target: Protein phosphatase 1D (Homo sapiens) (UniProt O15297); assay: Rhodamine-PBP qHTS Assay for Modulators of WT P53-Induced Phosphatase 1 (WIP1) (AID 1347425)
Procedure, shortened: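 The read-out is the change in Rhodamine-PBP fluorescence (f1 - f0, ex 525/em 598 nm) as Pi is released, read each minute for 11 min. Final reaction: 5 nM WIP1, 10 uM phosphopeptide VEPPL-pS-QETFS, 10 uM Rh-PBP, 50 mM Tris-HCl pH 7.5, 30 mM MgCl2. Compound was preincubated with enzyme for 1 hour at room temperature.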

[3] = Primary qHTS for inhibitors of La Crosse Virus (LACV) - induced cell death in SH-SY5Y cells (AID 1508616);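 also: top concentration of the series differs between compounds; higher means more rescue of cells from virus-induced death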
Procedure, shortened: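 Screening measures cell viability in LACV-infected SH-SY5Y cultures. Compound was added before virus (0.01 MOI), and ATP was detected by luminescence 6 days later.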

[4] = biological target: Calcium and integrin-binding protein 1 (Homo sapiens) (UniProt Q99828); assay: Primary qHTS for Identification of Calcium Integrin Binding Protein 1 (CIB1) Competitor (AID 1508620); also: potency is read from the fitted curve at half-maximal effect
Chain of Calcium and integrin-binding protein 1 (Homo sapiens) (Q99828 whole entry, looked up): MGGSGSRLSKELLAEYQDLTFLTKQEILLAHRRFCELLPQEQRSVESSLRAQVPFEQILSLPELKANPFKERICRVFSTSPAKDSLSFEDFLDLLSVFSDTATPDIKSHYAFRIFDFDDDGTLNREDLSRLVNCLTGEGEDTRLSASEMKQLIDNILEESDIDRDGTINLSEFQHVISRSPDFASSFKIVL
Procedure, shortened: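 CIB1-GST (1 uM final) and compound incubated 15 min at room temperature before adding FITC-alphaIIb peptide tracer (100 nM final). Competition for binding read by fluorescence polarization (ex 480, em 540) after another 15 min at room temperature.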

[5] = Primary qHTS for small molecule stabilizers of the endoplasmic reticulum resident proteome: Secreted ER Calcium Modulated Protein (SERCaMP) assay (AID 1508630)
Procedure, shortened: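 The SH-SY5Y reporter protocol was run at 3 concentrations up to 38.3 uM (primary) or 11 concentrations (follow-up): 16 h compound, 100 nM thapsigargin for 4 h, then extracellular luciferase luminescence.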

[6] = A High-Content qHTS Against Drug Library for the Identification of Small Molecules that Inhibit DYT1 Early Onset Primary Dystonia-Associated Cell Pathology (AID 1645839; calls by dose curve; also: potency is read from the fitted curve at half-maximal effect)
Procedure, shortened: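 High-content imaging quantified EGFP-TorsinA mislocalization in HEK293-derived cells inducibly expressing DYT1 mutant torsinA, after 48 h exposure to compound given together with tetracycline induction. Cell count served as a toxicity channel alongside %pathology.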

[7] = Cell Viability qHTS for small molecule stabilizers of the endoplasmic reticulum resident proteome (AID 1508629); settings: cell viability counter-screen, 100 nM thapsigargin for final 4 h;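 also: compound exposure about 46 h in total before the viability read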; also: potency is read from the fitted curve at half-maximal effect;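 as to max response: human SH-SY5Y neuroblastoma cells carrying the GLuc-SERCaMP reporter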

SMILES	Potency [1]	outcome [2]	outcome [3]	Potency [4]	Potency [5]	Potency [6]	Potency [7]	max response [7]
O=c1[nH]c(=O)n([C@H]2O[C@H](CO)[C@@H](O)[C@@H]2O)cc1/C=C\Br	inactive	inactive	inactive	inactive	inactive	inactive	–	–
CCOC(=O)C1=C(C)NC(C)=C(C(=O)OCC)C1c1ccccc1/C=C/C(=O)OC(C)(C)C	inactive	inactive	inactive	inactive	inactive	–	–	–
COC(=O)c1cc(Cl)ccc1OC	inactive	inactive	inactive	inactive	–	inactive	–	–
CC(NC(CCc1ccccc1)C(=O)O)C(=O)N1C(=O)N(C)CC1C(=O)O (stereo not given)	inactive	inactive	inactive	inactive	inactive	inactive	–	–
O=C1c2ccccc2CCc2ccccc21	inactive	inactive	inactive	inactive	–	inactive	–	–
[O-][n+]1cccc(/C(Cl)=N/OC[C@@H](O)CN2CCCCC2)c1	inactive	inactive	inactive	inactive	inactive	inactive	–	–
CCCCCCCCCCCC[N+](C)(C)Cc1ccccc1	inactive	inactive	inactive	–	inactive	–	–	–
CCCCCCCCCCCCCCCCCCNC(=O)OC1CCN(C(=O)OC[C@H](COC(=O)N(Cc2cccc[n+]2CC)C(=O)c2ccccc2OC)OC)CC1	inactive	inactive	inactive	–	inactive	–	–	–
Cc1ccc(-c2ccccc2C#N)cc1	inactive	inactive	inactive	inactive	–	inactive	–	–
NS(=O)(=O)c1cc(C(=O)NN2C[C@H]3[C@H]4CCC(C4)[C@H]3C2)ccc1Cl	inactive	inactive	inactive	inactive	inactive	–	–	–
CCn1ccc(NS(=O)(=O)c2ccc(N)cc2)nc1=O	inactive	inactive	inactive	inactive	–	inactive	–	–
C[C@H]1NCc2cc(-c3ccc4c(=O)c(C(=O)O)cn(C5CC5)c4c3OC(F)F)ccc21	inactive	inactive	inactive	inactive	inactive	inactive	–	–
CC(C)C(=O)Nc1cccc(C2CN3CCSC3=N2)c1 (stereo not given)	inactive	inactive	inactive	inactive	inactive	inactive	–	–
O=C1CCCc2c(O)cccc21	inactive	inactive	inactive	inactive	inactive	inactive	–	–
CC(=O)OCC(=O)[C@@]1(O)[C@H](OC(C)=O)C[C@H]2[C@@H]3CCC4=CC(=O)C=C[C@]4(C)[C@@]3(F)[C@@H](O)C[C@@]21C	inactive	inactive	inactive	inactive	inactive	inactive	–	–
Nc1ccc2cc3ccc(N)cc3nc2c1	inactive	inactive	inactive	2.24 µM (active)	inactive	–	–	–
CCCCC(=O)OCC(=O)[C@H]1[C@H](C)C[C@H]2[C@@H]3C[C@H](F)C4=CC(=O)C=C[C@]4(C)[C@@]3(F)[C@@H](O)C[C@@]21C	inactive	inactive	inactive	inactive	inactive	inactive	–	–
O=C(O)CCCC[C@@H]1SC[C@@H]2NC(=O)N[C@@H]21	inactive	inactive	inactive	inactive	–	inactive	–	–
O=C(O)c1cn(C2CC2)c2cc(Cl)c(F)cc2c1=O	inactive	inactive	inactive	inactive	inactive	inactive	–	–
C[C@@H]1CCC[C@H](C)N1CCCC(O)(c1ccccc1)c1ccccn1 (stereo not given in full)	inactive	inactive	inactive	inactive	inactive	–	–	–
CCCCCN(CCCOC)C(=O)C(CCC(=O)O)NC(=O)c1ccc(Cl)c(Cl)c1 (stereo not given)	inactive	inactive	inactive	inactive	inactive	–	–	–
O=C1CC2(CCCC2)CC(=O)N1	inactive	inactive	inactive	–	inactive	inactive	–	–
OC1(c2ccc(Cl)c(C(F)(F)F)c2)CCN(CCCC(c2ccc(F)cc2)c2ccc(F)cc2)CC1	inactive	inactive	inactive	inactive	inactive	4.47 µM (active)	–	–
Cc1cc2nc3ccc(=[N+](C)C)cc-3sc2cc1N	–	–	–	–	–	–	7.94 µM (active)	–
CC(C(O)c1ccccc1)N(C)CCOC(c1ccccc1)c1ccccc1 (stereo not given)	–	–	–	–	–	–	–	-4.6%
